We go through 13 compounds from paper PMC5540273 (PLoS ONE, 2017).

The structures appear in SMILES notation.
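Further: KINOMEscan kinase panel screen.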

This assay relates to T1, MEK3.
T1 construct: gene MAP2K3
As to conditions: concentration: 1 μM,replicates: in singlicate; n = 1.
Consider `CSc1nccc(-c2c(-c3ccc(F)cc3)ncn2CCCN2CCOCC2)n1.Cl` [SB-217146], for which the “%Inh” value is recorded as 33%.
To `NC(=O)c1ccc(-c2cc3ncnc(SCC(=O)O)c3s2)cc1` belongs 9%; to `COc1cccc(C2=C(Nc3cccc(Cl)c3)C(=O)NC2=O)c1` [SB-341556], 15%; to `Cn1ccc2ncnc(Oc3ccc(NC(=O)Nc4ccnc(C(F)(F)F)c4)c(Cl)c3)c21`, 8%.
For `Cc1n[nH]c2cc(Nc3ccnc(Nc4cccc(CN5CCOCC5)c4)n3)ccc12` [GW682569], the “%Inh” value is listed as 11%.
The same measure for `COC(=O)c1cccc(NC(=O)NC2CCN(c3ccnc(NCc4ccc(F)cc4)n3)CC2)c1` [GSK1379860]: 0%; for `CS(=O)c1ccc(-c2coc3ccc(-c4n[nH]c(=O)o4)cc23)cc1` (stereo not shown): 25%; for `Cc1cccc2c(-c3ccncc3)c(-c3ccc(F)cc3)nn12.Cl` [GW461487]: 0%.
Regarding `FC(F)(F)c1cc(Br)cc(Nc2nccc(-c3cnn4ncccc34)n2)c1` [GW810578], the “%Inh” value was determined as 90.3%.
For `C[C@@H](Oc1cc(-n2cnc3cc(-c4ccncc4)ccc32)sc1C(N)=O)c1ccccc1Cl` [GSK479719], the “%Inh” value came to 0%.
As to `NC(=O)Nc1sc(-c2ccc(F)cc2)cc1C(N)=O` [GW789449], the “%Inh” value turned out to be 83%.
To `O=C(Nc1ccc(Oc2ccc3nc(NC(=O)C4CC4)cn3n2)c(F)c1)c1cccn(-c2ccccc2)c1=O` belongs 0%; to `Cc1ccc(CC(=O)N2CCc3cc(-c4cn(C)c5ncnc(N)c45)ccc32)cc1` [GSK2634758], 0%.
